This is an account of results in PubChem BioAssay AID1376 (SRMLSC, 2008).

The campaign covered roughly 220,000 compounds. About 530 (0.24%) were called active. Cut-off read from the data, not from the text of the source: active = inhibition above about 13%; inconclusive = no clear call, values can overlap the other calls; inactive = below that. Shown is part of a subset that was picked to be rich in actives. Potency and affinity values are given separately.

For this experiment, the target named is Bifunctional protein GlmU (Mycobacterium tuberculosis (strain ATCC 25618 / H37Rv)) (UniProt P9WMN3). The experiment can be described thus: inhibition of mycobacterial GlmU enzyme – biochemical, glucosamine-1-phosphate acetyltransferase (AID 1376).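 Note: 0% = complete reaction with vehicle and 100% = reaction without substrate.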 The following applies: M. tuberculosis GlmU acetyltransferase enzyme assay; stronger effect = higher value;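 tested at 30 µM in the primary screen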.
Bifunctional protein GlmU (Mycobacterium tuberculosis (strain ATCC 25618 / H37Rv)), sequence (P9WMN3 whole entry, looked up): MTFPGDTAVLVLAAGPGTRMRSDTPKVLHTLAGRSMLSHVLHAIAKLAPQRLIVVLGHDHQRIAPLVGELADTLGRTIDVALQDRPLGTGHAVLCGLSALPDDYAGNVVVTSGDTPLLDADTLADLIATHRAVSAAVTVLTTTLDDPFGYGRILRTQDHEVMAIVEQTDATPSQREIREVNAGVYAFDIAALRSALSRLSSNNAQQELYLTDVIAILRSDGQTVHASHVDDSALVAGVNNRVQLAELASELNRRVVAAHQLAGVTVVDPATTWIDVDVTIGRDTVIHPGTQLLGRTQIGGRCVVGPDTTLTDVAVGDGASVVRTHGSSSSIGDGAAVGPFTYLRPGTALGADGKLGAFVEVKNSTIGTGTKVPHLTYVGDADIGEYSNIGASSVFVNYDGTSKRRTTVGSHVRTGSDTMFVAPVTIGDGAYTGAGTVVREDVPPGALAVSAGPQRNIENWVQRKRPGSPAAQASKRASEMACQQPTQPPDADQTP
`C/C=C/C(=O)N1CC2(CC(c3cccc(NC(=O)/C(C)=C/C)c3)=NO2)C[C@H]1C(N)=O` (stereo partly drawn): the inhibition was 3.31% (inactive).
Under `CCn1c(SCC(=O)N2CCc3ccccc32)nc2c(c1=O)SC(C)C2` (stereo not drawn) stands 2.91% (inactive); under `CC(=O)c1ccc(NC(=O)CSc2nnc(-c3ccco3)c(-c3ccco3)n2)cc1`, 9.28% (inactive).
Then `COCCCNC(=O)/C(C#N)=C/c1ccc(F)cc1`, with -2.31% (inactive); and `Cc1nn(-c2ccc(Cl)cc2)c(NC(=O)C(C)C)c(-c2ccccc2)c1=O`, with -2.2% (inactive).
Under `Cc1cc(N2CCC(C(=O)NC3CCCCC3)CC2)nc(-c2ccccc2)n1` stands 13.9% (active); under `Cc1cc(C)nc(Sc2ccc(/C=C(\C#N)C(=O)Nc3ccccc3)o2)n1`, -0.9% (inactive); under `COc1ccc(S(=O)(=O)N2CCCN(S(=O)(=O)c3ccc(OC)cc3C)CC2)c(C)c1`, 4.67% (inactive).
Take `COc1ccc2c(c1)c(C(=O)CN1CCC3(CC1)OCCO3)c(C)n2Cc1ccccc1`: the inhibition was -7.53% (inactive).
With `Cc1cccc(NNC(N)=S)c1C`, the inhibition is 1.37% (inactive).
For the compound `O=C(CSc1nnc(-c2ccco2)c(-c2ccco2)n1)c1ccccc1`, the inhibition was 0.16% (inactive).
Under `O=C(NC1CCCCC1)c1cc(Cl)nc2ccccc12` stands 1.21% (inactive); under `O=C1CC(=O)c2c1cccc2[N+](=O)[O-]`, 17% (active).
As for `O=c1[nH]c2ccccc2nc1NCCN1CCOCC1`, the inhibition was -0.64% (inactive).
Consider `CC(C)(C)NC(=O)NC(=O)COC(=O)c1ccc2c(c1)S(=O)(=O)N=C1CCCCCN12`, for which the inhibition was -5.9% (inactive).
Under `CSc1nc2ncc(C#N)cn2n1` stands -5.13% (inactive); under `Cc1ccc(NC(=O)CC2=NC(=O)C(CC(=O)Nc3ccccc3C)S2)cc1` (stereo not drawn), 0.67% (inactive).
For the compound `Nc1ccccc1NC1=CC(=O)CC(c2ccccc2)C1` (stereo not drawn), the inhibition is 2.07% (inactive).
Then `COc1cc(C(=O)N2CCCC(c3nc(-c4cccs4)no3)C2)cc(OC)c1OC` (stereo not drawn), with 2.49% (inactive); and `CCOc1cccc(NC(=O)/C(C#N)=C/c2cccnc2)c1`, with 13.3% (active); and `Cc1nnc(SCC(=O)Nc2ccc(-c3nc4ccccc4s3)cc2)s1`, with 6.16% (inactive).
Then `CC(C(=O)Nc1ccc(S(=O)(=O)N2CCCCC2)cc1)N1CCN(c2ccccn2)CC1` (stereo not drawn), with 0.72% (inactive).
Take `Cc1nnc(SCc2nc3sc(C(=O)O)c(C)c3c(=O)[nH]2)s1`: the inhibition is 6.77% (inactive).
Then `Cc1ccc(NC(=O)N2CCC(NC(=O)C(C)(C)C)CC2)cc1`, with 2.86% (inactive); and `O=C1CN=C(c2ccc(Cl)cc2)c2oc3ccccc3c2N1`, with 2.87% (inactive); and `COc1ccc(NC(=O)N2CCCC2C(=O)NCc2ccc(C)cc2)cc1` (stereo not drawn), with 1.15% (inactive).
Under `Cc1nc2cc(NC(=O)NCc3ccc4c(c3)OCO4)ccc2o1` stands 0.01% (inactive); under `Cc1cc(/C=N/Nc2ccc([N+](=O)[O-])cn2)c(C)n1-c1ccc(C(=O)O)cc1`, 18.4% (active); under `O=C(O)c1cc(S(=O)(=O)Nc2ccc(N3CCCCC3)cc2)ccc1Cl`, 14.1% (active).
Turning to `CCCNC(=O)Cn1cnc2sc(C(=O)Nc3cc(OC)c(OC)c(OC)c3)c(C)c2c1=O`, the inhibition is 1.29% (inactive).
Under `COc1ccccc1C(=O)NCCCN1CCCC1=O` stands -0.52% (inactive); under `Nc1nc(N)c(N=Nc2ccc(C(=O)O)cc2)c(N)n1`, 13.1% (active).
On to `CC(C)(Cc1ccc(O)cc1)NC(=O)CC(=O)N/N=C/c1ccc([N+](=O)[O-])cc1`, for which the inhibition was -2.21% (inactive).
Under `Nc1nc(=S)c2ncn(C3OC(CO)C(O)C3O)c2[nH]1` (stereo not drawn) stands 20.9% (active); under `CC1(C)Cc2cccc(OCC(=O)N3CCN(S(=O)(=O)c4ccc(F)cc4)CC3)c2O1`, -1.15% (inactive).
Then `COc1cc(N(C(=O)Cc2cccs2)C(C(=O)NC2CCCCC2)c2cccc(OC)c2OC)ccc1-n1cnnn1` (stereo not drawn), with -6.93% (inactive).
Then `COC(=O)c1cc(OC)cc(O)c1C(=O)c1c(O)cc(C)cc1O`, with 1.11% (inactive); and `Cn1nc(-c2ccccc2)c(C(=O)NC(C(=O)O)c2ccccc2)c1Cl` (stereo not drawn), with 1.91% (inactive); and `CNc1ccc(Br)cc(C(=O)/C=C/c2ccc(Cl)cc2Cl)c1=O`, with 10.2% (inactive).
In the case of `O=C1CSC(=S)N1/N=C/c1ccc(Cl)c([N+](=O)[O-])c1`, the inhibition was 4.42% (inactive).
Then `CC1(c2ccccc2)CC(C)(C)N2C(=O)Cc3cccc1c32` (stereo not drawn), with 2.59% (inactive); and `CC(C)Oc1ccc(C2CNC(=O)C2)cc1` (stereo not drawn), with 5.76% (inactive); and `CCCCn1c(CNC(=O)C23CC4CC(CC(C4)C2)C3)nnc1SC(C)CC` (stereo not drawn), with -3.15% (inactive).
Under `O=C(NCc1ccncc1)C(=O)C1C(=O)Nc2ccccc21` (stereo not drawn) stands -1.35% (inactive); under `O=C(O)COc1c(Cl)cc(/C=C2\NC(=O)NC2=O)cc1Br`, 3.85% (inactive); under `Cc1ccc(Sc2cc(NCCCO)c([N+](=O)[O-])c3nonc23)cc1`, -0.69% (inactive).
Under `Cc1nc(-c2ccccc2Cl)sc1C(=O)/C=C/N(C)C` stands -0.01% (inactive); under `CN(C)C(=S)NC(C)(C)C`, 1.31% (inactive); under `Cc1cc(C(=O)CN2C(=O)C(=O)N(C3CCCC3)C2=O)c(C)n1-c1ccc(F)cc1`, 7.31% (inactive).
For the compound `C/C(=N\NC(=O)NC1CCCCC1)C1CCCCC1`, the inhibition was 5.48% (inactive).
Then `Cc1cc(Br)ccc1SCC(=O)OCC(=O)Nc1ncc(C(F)(F)F)cc1Cl`, with 1.65% (inactive); and `CCOC(=O)c1[nH]c(=O)[nH]c1CN(Cc1ccco1)Cc1[nH]c(=O)[nH]c1C(=O)OCC`, with 2.03% (inactive); and `Cc1nccn1CCCN1C(=O)OC2(CCCCC2)C1(C)O` (stereo not drawn), with -0.12% (inactive).
Under `Cc1cccc(CSc2nc3c(cc2C#N)CN(C)CC3)c1` stands -4.03% (inactive); under `O=C(NNC(=S)NC(=O)c1cccnc1)c1ccc(Cl)cc1`, -3.46% (inactive); under `O=C(NNS(=O)(=O)c1cc(Cl)cc(Cl)c1)c1sccc1-n1cccc1`, 13.9% (active).
Under `N#Cc1cc(C(=O)c2cc(Cl)ccc2O)cn(CC2CCCO2)c1=O` (stereo not drawn) stands 1% (inactive); under `CN(C(=O)CC(=O)Nc1ccc(Cl)c(Cl)c1)c1ccccc1`, 0.26% (inactive).
In the case of `Cc1nn(-c2cccc(C(F)(F)F)c2)c(Cl)c1/C=N/Nc1cccc(C(=O)O)c1`, the inhibition was -2.39% (inactive).
In the case of `CC(=O)Oc1cccc(N2C(=O)c3ccccc3C2=O)c1`, the inhibition is -6.78% (inactive).
Under `CC1(c2nnc(Cc3ccccc3)o2)CC(c2ccc([N+](=O)[O-])cc2)=NO1` (stereo not drawn) stands -2.83% (inactive); under `CCOC(=O)c1oc2nc(CC(C)C)c3c(c2c1N)CCCC3`, 2.38% (inactive).
Then `O=C(c1ccccc1)N1CCN=C1c1ccccc1`, with 3.08% (inactive).
Then `CCc1cc2c(SCC(=O)C(C#N)=C3N(C)c4ccccc4N3C)ncnc2s1`, with 15% (active); and `CN(C)c1nc(-c2ccccc2)nc(-c2ccc(Cl)cc2)c1C#N`, with -2.64% (inactive).
Regarding `COc1ccc(C(C(=O)NC(C)(C)C)N(Cc2ccc(C)cc2)C(=O)CCC(=O)Nc2cc(C)on2)cc1` (stereo not drawn), the inhibition is 5.39% (inactive).
Then `Cc1noc(NS(=O)(=O)c2ccc(N/C=C\C(=O)c3ccncc3)cc2)c1C`, with 3.38% (inactive); and `Fc1ccc(OCc2nn3cnnc3s2)cc1`, with 18.4% (active).
Then `COc1cc([N+](=O)[O-])ccc1NC(=O)Cc1ccc(F)cc1`, with 4.76% (inactive).
Consider `CCCC1=C(C(=O)OCC)C(c2ccco2)C(C#N)=C(N)O1` (stereo not drawn), for which the inhibition is 0.05% (inactive).
As for `CC(=O)Nc1ccc(NC(=O)C(Cc2ccccc2)NC(=O)C2CCCCC2)cc1` (stereo not drawn), the inhibition is 1.61% (inactive).
Under `COC(=O)c1ccc(S(=O)(=O)N2CCN(C)CC2)n1C` stands -8.72% (inactive).
As for `C/C(=N\OCc1ccc(C#N)cc1)c1cc2ccccc2o1`, the inhibition is 14% (active).
Under `CC(=O)Nc1ccc(NS(=O)(=O)c2ccc(Cl)c(C(=O)O)c2)cc1` stands -0.86% (inactive); under `CCOc1ccc(C(=O)SC2=NCCS2)cc1`, 8.72% (inactive).
Under `CC(C)OC(=O)CSc1nc(N)c(C#N)c(-c2ccco2)c1C#N` stands -3.1% (inactive); under `COc1cc2c(cc1O)C(SC)=NC(C)(C)C2`, 14.9% (active).
Then `Cc1ccc(C(=O)N/C(=C\c2ccccc2)C(=O)NCc2cccnc2)cc1`, with -0.7% (inactive).
As for `O=C(O)c1ccc(COc2ccccc2/C=C2/NC(=O)N(c3cccc(Cl)c3)C2=O)cc1`, the inhibition is -4.52% (inactive).
Under `Cc1ccc(/C=C2\SC(=S)N(/N=C/c3cc([N+](=O)[O-])ccc3O)C2=O)o1` stands 46.9% (active); under `S=c1[nH]nc(-c2ccccc2)n1/N=C/C=C/c1ccco1`, 6.1% (inactive).
Under `C/C=C(/C)C(=O)Nc1cccc(C2=NOC3(C2)C[C@@H](C(N)=O)N(C(=O)CC(c2ccccc2)c2ccccc2)C3)c1` (stereo partly drawn) stands 2.91% (inactive).
As to `Cc1ccc(-n2c(SCC(=O)NC3CCS(=O)(=O)C3)nc3ccccc3c2=O)cc1` (stereo not drawn), the inhibition is -6.07% (inactive).
As to `Cc1cccc(-n2c(=O)[nH]c3c(C(N)=O)nc(C(C)C)nc32)c1`, the inhibition is 0.14% (inactive).
Under `O=C(c1ccc(O)cc1)c1ccc(C(=O)c2ccc(O)cc2)cc1` stands -1.69% (inactive); under `COc1ccc(C(=O)NC(=S)Nc2nc(C)cc(C)n2)cc1Br`, 13.4% (active); under `CC(OC(=O)c1cccs1)C(=O)NCc1cccs1` (stereo not drawn), -4.58% (inactive).
Under `Clc1nssc1=Nc1ccc(Br)cc1` stands 18% (inactive); under `CC(C)CCn1c(=O)c2ccccc2n2c(CN3CCCC3)nnc12`, -3.44% (inactive); under `O=C(Nc1ccccc1)c1nnsc1S(=O)(=O)c1ccc(Cl)cc1`, 6.59% (inactive).
Then `O=C1NC(=O)N(Cc2ccc(F)cc2)C(=O)/C1=C\c1ccc([N+](=O)[O-])s1`, with 6.15% (inactive); and `CCc1cccc(C)c1NC(=S)N(CCN(C)C)C(C)c1ccco1` (stereo not drawn), with -1.5% (inactive).
Consider `COC(=O)Cc1ccc(NC(=S)NCCSc2ccc(Cl)cc2)cc1`, for which the inhibition was 3.25% (inactive).

The inhibition is the drop in the measured response relative to a control, in per cent.
